# The full list was thinned out, with hits kept by preference.
# LmPK inh = LmPK (Leishmania mexicana) enzyme inhibition. 290,000 compounds, 0.37% hits. Potency, µM (titrated, usually from 57.5 µM), for the others: at the highest dose activity change, negative = inhibition, most hits filed as inhibitors. purified LmPK, Kinase-Glo ATP luminescence, 1 h. Q27686; further: potency means the concentration at half of the fitted maximal effect; on the % scale 0 is the no-effect control and ±100 the full control effect
# Target sequence (Q27686 whole entry, looked up): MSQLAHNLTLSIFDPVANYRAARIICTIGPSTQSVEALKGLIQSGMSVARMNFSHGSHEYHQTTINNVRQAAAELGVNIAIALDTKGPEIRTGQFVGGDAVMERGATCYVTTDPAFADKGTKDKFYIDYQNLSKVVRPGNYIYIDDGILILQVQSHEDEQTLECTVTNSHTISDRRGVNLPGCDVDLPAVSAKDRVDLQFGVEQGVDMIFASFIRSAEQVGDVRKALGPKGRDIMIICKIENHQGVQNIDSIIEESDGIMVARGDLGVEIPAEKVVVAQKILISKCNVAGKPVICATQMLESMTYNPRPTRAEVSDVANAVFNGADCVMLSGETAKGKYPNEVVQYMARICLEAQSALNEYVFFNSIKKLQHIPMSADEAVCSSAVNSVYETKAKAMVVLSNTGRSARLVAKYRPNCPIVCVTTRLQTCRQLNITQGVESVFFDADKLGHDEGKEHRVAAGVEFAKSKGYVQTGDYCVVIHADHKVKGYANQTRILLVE
#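 ATP generated from ADP (0.1 mM) and PEP (0.5 mM) by 0.1 nM LmPK over 1 h at room temperature (pH 7.2 imidazole buffer) was detected by coupled luciferase luminescence. Values were normalized to uninhibited and no-enzyme wells.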
# FBPA Giardia inh = Giardia lamblia aldolase inhibition | A8B2U2 | purified Giardia FBPA | Potency, µM (series often up to 59.6 µM), inactives show at the highest dose activity, negative = inhibition, most hits filed as inhibitors | 290,000 compounds, 0.71% hits; further: potency means the concentration at half of the fitted maximal effect; on the % scale 0 is the no-effect control and ±100 the full control effect; nearly all actives have a fitted effect of over 55% in size
#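 Giardia FBPA (40 nM reagent) was preincubated 10 min at RT with compound (up to 57.5 uM final), then substrate plus GAPDH/TPI/NAD/arsenate coupling system with diaphorase/resazurin was added; resorufin fluorescence (525/598 nm) was read after 20 min.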
# Shiga toxin inh = blocks Shiga toxin action in Vero cells. 290,000 compounds, 9.2% hits. Vero cells, Shiga toxin protein synthesis inhibition reporter. AID 2315. inhibition, % at 38.7 µM; in the data active means inhibition mostly above about 28%, no sharp cut-off; inactive means mostly below about 43%; further: 0% is about no effect
# Sm TGR block = S. mansoni TGR enzyme inhibition; Q962Y6; purified TGR, DTNB reduction, TNB absorbance 405 nm; Potency, µM (series often up to 114 µM), inactives show at the highest dose activity change, negative = inhibition, hits mostly inhibitors; 360,000 compounds, 3% hits; further: potency means the concentration at half of the fitted maximal effect; on the % scale 0 is the no-effect control and ±100 the full control effect; nearly all actives have a fitted effect of over 60% in size
#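 First, TGR (20 nM dispensed) and NADPH were mixed with compound. Second, a 15 min room-temperature incubation followed. Third, further NADPH and then DTNB were added to start the reaction. Finally, TNB absorbance was monitored kinetically.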
# CHX counter = affects cycloheximide protein synthesis inhibition readout, counter-screen | 300,000 compounds, 12% hits | max response, % | cell reporter, cycloheximide protein synthesis inhibition counterscreen; in the data active means max response mostly above about 13%, no sharp cut-off; inactive means mostly below about 14%; further: read at 38.3 µM for the half of the compounds with a filed dose; 0% is about no effect
# TbPYK inhibitor = inhibitors of Trypanosoma brucei pyruvate kinase. TbPYK enzyme, Kinase-Glo Plus ATP luminescence, 45 min. Potency, µM (doses to about 76.8 µM), for the others: at the top dose activity, negative = inhibition, most hits filed as inhibitors. 410,000 compounds, 0.12% hits; further: potency means the concentration at half of the fitted maximal effect; on the % scale 0 is the no-effect control and ±100 the full control effect; nearly all actives have a fitted effect of over 50% in size
#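 T. brucei PYK with substrate was exposed to pin-transferred compounds across a concentration series, then started with 130 uM ADP (final). After 45 min at room temperature, Kinase-Glo Plus luminescence was read, normalized and curve-fitted.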
# An asterisk follows results filed as active; u = inconclusive; x = no result given; + = active, no number; [ ] = remark or other dose. Unless noted, the call rests on the fitted dose curve; in most records, active means well fitted curve in the direction sought with a large enough effect; inconclusive means small, poorly fitted or top-dose-only effect, or another doubt; inactive means no such curve, though single readings can be large; an effect the other way counts as inactive or inconclusive.
SMILES,LmPK inh,FBPA Giardia inh,Shiga toxin inh,Sm TGR block,CHX counter,TbPYK inhibitor
Cc1ccsc1C(=O)OCC(=O)Nc1sccc1C(N)=O,-4.8%,0.5%,64.8*,4.0%,42.3*,4.9%
CCCN(C(=O)Nc1cn(CC(C)C)c(=O)c2ccccc12)c1ccc(F)cc1,x,x,x,1.0%,x,2.7%
O=c1[nH]cnc2scc(-c3ccc(Br)cc3)c12,-1.4%,3.6%,25.3,1.7%,10.5,2.6%
CCN(CC)c1ccc(C=Nc2cc(C)ccc2C)c(O)c1,-1.6%,-12.7%,14.0,5.4%,-3.5,-20.3%
COc1ccc(/C=N/NC(=O)c2ccoc2C)cc1CN1CCN(c2ccc(F)cc2)CC1,-2.5%,18.2%,51.1*,-1.6%,45.2*,10.6%
O=C(Nc1cccc(Br)c1)c1cc2ccccc2o1,u,-28.4%,105.6*,-24.1%,91.8*,-2.3%
O=C(CCNC(=O)c1ccco1)NCCN1C(=O)S/C(=C\c2ccc(F)cc2)C1=O,x,x,x,-9.2%,x,2.0%
C=C1CCC[C@]2(C)C[C@H]3OC(=O)[C@H](CNCCc4ccccc4OC)C3CC12 (stereo partly drawn),x,-2.3%,x,x,x,x
C/C(=N\Nc1ccc([N+](=O)[O-])cc1)c1ccco1,-1.0%,0.1%,34.3*,-7.8%,46.8*,-2.0%
CC(=O)N1N=C(c2ccccc2)CC1c1ccccc1 (stereo not drawn),-5.6%,11.3%,-11.3,9.3%,1.2,6.4%
CC(C)c1ccc(-c2csc3nc[nH]c(=O)c23)cc1,13.5%,-5.4%,x,-16.6%,24.3*,-5.5%
CN1CCc2ccc(NC(=O)c3ccc(C(F)(F)F)cc3)cc2C1,-4.3%,-13.3%,25.1*,-19.8%,13.7*,-0.6%
COc1cccc(C(=O)c2cn(CC(=O)Nc3cccc(Cl)c3C)c3nc(C)ccc3c2=O)c1,x,x,x,-1.6%,x,3.1%
COc1ccc(CCNC(=O)c2nonc2N)cc1,-2.4%,-2.0%,45.5*,-22.9%,21.5*,-5.1%
COc1ccc(C2=NN(CN3C(=O)C(=O)c4ccccc43)C(c3ccc(C)cc3)C2)cc1 (stereo not drawn),8.0%,-8.1%,77.7*,-7.5%,24.8*,-11.3%
COc1ccc(C2C(C#N)=C(N)OC3=C2C(=O)CC(C)(C)C3)cc1OC (stereo not drawn),2.5%,2.7%,-4.6,2.4%,0.2,-7.9%
COCCn1c(C)cc(C(=O)CSc2nc3ccccc3o2)c1C,-4.6%,-1.8%,120.2*,-5.9%,50.8*,-6.2%
CCn1c(CNC(C)=O)nnc1SCC(=O)c1ccc(Br)cc1,-0.2%,-23.0%,13.4,-2.0%,2.6,-17.0%
N#Cc1nc(-c2ccc(OCc3ccc(Cl)cc3)cc2)oc1NCc1cccnc1,-6.2%,9.4%,74.7*,3.1%,34.9*,-5.2%
COCc1cc(O)c(O)c(O)c1-c1c(COC)cc(O)c(O)c1O,x,3.97µM*,-4.8,x,0.3,x
c1ccc(-c2nnc(CSc3nnc(-c4cccs4)o3)o2)cc1,6.0%,-3.6%,-1.2,-10.4%,1.6,-5.0%
CC1CCCC(C)N1C(=O)COC(=O)COc1ccc(C#N)cc1 (stereo not drawn),x,x,x,x,x,0.7%
CC(C)N(CCNS(=O)(=O)c1ccc(Cl)cc1)C(C)C,-0.1%,-3.2%,-5.4,0.0%,-1.8,x
Cc1ccc(CNc2ccc3cc(S(=O)(=O)N4CCCCC4)ccc3n2)cc1,x,x,x,12.0%,x,0.7%
COCCCNS(=O)(=O)c1ccc(N2CCCCS2(=O)=O)cc1,x,x,x,5.1%,x,1.9%
SMILES,LmPK inh,FBPA Giardia inh,Shiga toxin inh,Sm TGR block,CHX counter,TbPYK inhibitor
O=C(CNC(=O)c1cccs1)OCc1c(F)cccc1Cl,-1.3%,9.6%,103.0*,1.5%,48.4*,-3.9%
O=C(Nc1ccc(N2CCOCC2)cc1)c1ccc(Cl)nc1,-10.5%,-0.3%,-12.9,-3.8%,-1.4,-8.6%
COc1cccc(C(=O)OCCN2CCOCC2)c1,-2.1%,-12.6%,20.6*,-7.2%,15.7,-11.2%
CC(=O)N(C)c1ccc(NC(=O)c2ccc([N+](=O)[O-])cc2Cl)cc1,-4.1%,2.3%,66.3*,3.7%,16.9,-4.5%
COc1c(-c2ccc(O)c(O)c2)oc2cc(O)cc(O)c2c1=O,-1.9%,-22.9%,12.6,28.2µM*,+,-10.8%
COc1ccc(C(=O)Nc2ccccc2NC(=O)c2ccc(OC)cc2)cc1,x,x,x,x,x,4.6%
O=C(NCc1cccs1)c1ccc2ccccc2n1,1.0%,3.4%,73.0,1.1%,32.0*,-6.3%
Cc1cccc(NC(c2cccc(Cl)c2)c2ccc3cccnc3c2O)n1 (stereo not drawn),x,x,x,4.47µM*,x,19.9%
O=C(NCc1ccc(F)cc1Cl)c1ccc(CSCc2ccccc2Cl)o1,x,x,x,-1.5%,x,-3.8%
O=C(CC1C(=O)NCCN1Cc1cccc(F)c1)NCCCN1CCCC1=O (stereo not drawn),4.7%,-8.1%,-6.7,0.0%,-0.6,-5.5%
COCCN(CC(=O)NC1CCCCC1)C(=O)/C=C/C(=O)c1ccc(OC)cc1O,2.3%,1.0%,25.9,-13.6%,9.6,u
CN(C)c1ncc2nc(CCc3ccccc3)c(=O)n(Cc3ccc(F)cc3)c2n1,x,-2.2%,x,x,x,-0.9%
CCOc1ccc(N2C(=O)CC(N3CCC(O)(c4ccc(Br)cc4)CC3)C2=O)cc1 (stereo not drawn),5.2%,-0.2%,2.1,0.0%,-3.5,1.8%
O=C(NCCc1c[nH]c2ccccc12)c1c(Cl)nc2sccn12,1.5%,9.5%,44.1,0.2%,22.8*,-3.3%
COc1ccc(-c2nc3cnc(N4CCNCC4)nc3n(-c3ccccc3)c2=O)cc1,x,-6.3%,x,x,x,-7.2%
Cn1c(=O)c2cc(NC(=O)NCc3ccc(Cl)cc3Cl)ccc2n1Cc1ccccc1,x,x,x,x,x,1.4%
O=C(O)CCC(=O)Nc1ccccc1C(=O)NCc1ccccc1,4.4%,-0.7%,-6.4,-3.6%,1.8,-1.5%
Cc1ccc(OCC(O)CN2CCOCC2)c(C)c1 (stereo not drawn),0.3%,-27.9%,x,3.4%,30.9*,9.3%
O=S(=O)(Nc1cc(Sc2ncn[nH]2)c(O)c2ccccc12)c1ccccc1,14.1µM*,1.99µM*,13.2,0.891µM*,-7.2,u
COC(=O)c1c(C(=O)OC)c(-c2ccc(OC)cc2)n2c1CS(=O)(=O)C2,14.5%,1.4%,-19.5,50.1µM*,-1.1,-4.4%
Cc1ccc(/C=C2\NC(=S)NC2=O)cc1[N+](=O)[O-],-3.1%,5.6%,-6.3,1.4%,1.2,-14.5%
Clc1ccc([C@H](Cn2ccnc2)OCc2c(Cl)cccc2Cl)c(Cl)c1,x,9.2%[21.7 µM],x,x,x,-5.2%[33.2 µM]
COc1cc([C@@H]2Oc3cc(C4Oc5cc(O)cc(O)c5C(=O)[C@H]4O)ccc3O[C@H]2CO)ccc1O (stereo partly drawn),x,x,x,44.7µM*,x,4.5%
C[N+](C)(C)CCCNC(=O)c1ccc(/C=N/O)nc1,1.0%,u,-4.6,0.1%,10.3,-19.1%
O=C(/C=C/c1ccccc1O)c1ccco1,-3.0%,2.1%,60.6*,u,30.3*,-11.6%
